Assay results reported in PubChem BioAssay (EPA / NIEHS).
Inconclusive results are not listed. Activity calls are given as the source filed them. The calls were made as follows, unless noted: active = hit-call score of the fitted dose curve at least 0.9, where 1 is the maximum; inconclusive = response in the unintended direction; inactive = score below 0.9.

Key:
[1] = target: human CYP1A2, CYP1A2 (gene 1544) (UniProt P05177); test: NVS_ADME_hCYP1A2: NovaScreen (NVS) CYP450-related Enzyme Activity (ADME) Assay for human CYP1A2 (AID 2283102)
Outline: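 Inhibition scored as decrease in fluorescent product versus acetonitrile negative control. Enzyme: insect-cell recombinant human CYP1A2, substrate-specific, cell-free. Reading at 0.5 h; 10 uM duplicate initial screen with positive and negative controls on every plate.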

[2] = target: human c-Jun N-terminal Kinases (JNK2), MAPK9 (gene 5601) (UniProt P45984); test: NVS_ENZ_hJNK2: NovaScreen (NVS) Enzymatic Assay for human c-Jun N-terminal Kinases (JNK2) (AID 2283171)
Outline: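 Chemicals first tested in duplicate at 25 uM, then in singleton concentration series up to 50 uM, against extracted JNK2 enzyme. Activity loss read by fluorescence with mobility-shift separation 1 h post-dose; DMSO baseline.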

[3] = target: Mitogen-activated protein kinase 3 (Homo sapiens) (UniProt P27361); test: NVS_ENZ_hMAPK3: NovaScreen (NVS) Enzymatic Assay for human Mitogen-Activated Protein Kinase 3 (MAPK 3) (AID 2283177)
Outline: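 Chemicals were first tested in duplicate at 25 uM, with hits re-run as concentration series (max 50 uM). Recombinant enzyme activity, measured 1 h post-dose in a cell-free format, was read by fluorescence/mobility shift relative to DMSO.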

[4] = target: human Mitogen- and Stress-activated Protein Kinase-1 (Msk1), RPS6KA5 (gene 9252) (UniProt O75582); test: NVS_ENZ_hMsk1: NovaScreen (NVS) Enzymatic Assay for human Mitogen- and Stress-activated Protein Kinase-1 (Msk1) (AID 2283187)
Outline: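 Chemicals first run in duplicate at 25 uM, with actives followed up in singleton concentration series to 50 uM maximum. Enzyme activity came from substrate/product mobility-shift separation with fluorescence detection after 1 h incubation of the recombinant protein.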

[5] = target: human Phosphodiesterase 4A1 (PDE4A1), PDE4A (gene 5141) (UniProt P27815); test: NVS_ENZ_hPDE4A1: NovaScreen (NVS) Enzymatic Assay for human Phosphodiesterase 4A1 (PDE4A1) (AID 2283191)
Outline: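 Fluorescent substrate turnover by recombinant PDE4A1 read after 1 h by mobility-shift separation. Primary duplicate screen at 25 uM; hits retested in concentration series with a 50 uM maximum, relative to DMSO.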

[6] = target: human Phosphodiesterase 5 (PDE5), PDE5A (gene 8654) (UniProt O76074); test: NVS_ENZ_hPDE5: NovaScreen (NVS) Enzymatic Assay for human Phosphodiesterase 5 (PDE5) (AID 2283194)
Outline: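 Screening began in duplicate at 25 uM, with actives taken into concentration-response. Enzyme activity of recombinant PDE5 toward its substrate was measured at 1 h by fluorescence mobility-shift detection, relative to DMSO controls.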

[7] = target: Tyrosine-protein phosphatase non-receptor type 14 (Homo sapiens) (UniProt Q15678); test: NVS_ENZ_hPTPN14: NovaScreen (NVS) Enzymatic Assay for human Protein Tyrosine Phosphatase Non-receptor Type 14 (PTPN14) (AID 2283206)
Outline: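 Fluorescent substrate turnover by recombinant human PTPN14 was measured 0.5 h after compound addition, with substrate and product separated by mobility shift. Single-point screening at 25 uM, then concentration-response up to 50 uM for chemicals meeting threshold (e.g., 30% inhibition).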

[8] = target: human SRC Proto-Oncogene, Non-receptor Tyrosine Kinase (SRC), SRC (gene 6714) (UniProt P12931); test: NVS_ENZ_hSRC: NovaScreen (NVS) Enzymatic Assay for human SRC Proto-Oncogene, Non-receptor Tyrosine Kinase (SRC) (AID 2283223)
Outline: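 Compounds passing 30% inhibition at 25 uM (duplicate) were titrated to a top concentration of 50 uM. Enzyme activity read by fluorescence with mobility-shift substrate/product separation after 1 h; DMSO baseline.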

[9] = system: bovine Histamine 1 Receptor (H1), gene 281231; test: NVS_GPCR_bH1: NovaScreen (NVS) G Protein-Coupled Receptor Assay for bovine Histamine 1 Receptor (H1) (AID 2283246)
Outline: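 Hits from a 25 uM duplicate primary screen were retested in concentration series (top 50 uM); binding measured as scintillation-counted displacement of radioligand from bovine cerebellar membranes after 1 h, normalised to DMSO.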

[10] = target: rat Glutamate Metabotropic Receptor 5 (MGluR5), Grm5 (gene 24418) (UniProt P31424); test: NVS_GPCR_rmMGluR5: NovaScreen (NVS) G Protein-Coupled Receptor Assay for rat Glutamate Metabotropic Receptor 5 (MGluR5) (AID 2283307)
Outline: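 Compounds first screened in duplicate at 25 uM, then in concentration series up to 50 uM if over threshold. Radioligand displacement on rat whole-brain membranes, filtration and scintillation counting after 1.5 h; binding loss relative to DMSO.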

[11] = read-out: Cyclin D2 (CCND2), CCND2 (gene 894); test: LTEA_HepaRG_CCND2: Life Technologies and Expression Analysis (LTEA) Assay for Cyclin D2 (CCND2) using HepaRG (AID 2283449; active = hit-call score of the fitted dose curve at least 0.9, where 1 is the maximum; inactive = score below 0.9;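 also: CCND2 transcript measured by TaqMan qRT-PCR and normalised to three housekeeping genes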); settings: mRNA level, 48 h; actives raise or lower the signal
Outline: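 In this HepaRG study, an eight-point concentration series (max 100 uM, 0.5% DMSO) is applied for 48 h. CCND2 mRNA change is derived by qRT-PCR normalised to ACTB, GAPDH and POLR2A.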

[12] = Tanguay_ZF_120hpf_CIRC_legacy: (Legacy) Oregon State University Tanguay Lab 120 Hour Post-fertilization zebrafish Assay for Circulatory Malformation (AID 2283651)
Outline: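 Static exposure, 6–120 hpf, 28C, sealed and dark; one dechorionated 5D embryo/well; DMSO 0.64% v/v final. Binary circulation endpoint by brightfield; dead embryos not scored.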

[13] = target: human Beta-secretase (BACE), BACE1 (gene 23621) (UniProt P56817); test: NVS_ENZ_hBACE: NovaScreen (NVS) Enzymatic Assay for human Beta-secretase (BACE) (AID 2283140);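 also: hits are inhibitors that reduce fluorescent substrate signal versus DMSO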
Outline: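 SF9-expressed enzyme, cell-free; fluorescent substrate readout after 1 h. Screened at 25 uM single concentration, duplicate; hits retested in concentration series. Activity relative to DMSO baseline, loss-of-signal.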

[14] = target: human Matrix Metalloproteinase-9 (MMP9), MMP9 (gene 4318) (UniProt P14780); test: NVS_ENZ_hMMP9: NovaScreen (NVS) Enzymatic Assay for human Matrix Metalloproteinase-9 (MMP9) (AID 2283190);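 also: cell-free recombinant MMP9 protease activity read by fluorescent substrate signal; active means inhibition seen as loss of fluorescence signal versus DMSO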
Outline: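 Inhibition was scored as loss of fluorescence signal against DMSO controls. The recombinant protease was exposed to chemicals for 1 hour before reading; initial testing used 25 uM in duplicate.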

[15] = target: Estrogen receptor (Homo sapiens) (UniProt P03372); test: NVS_NR_hER: NovaScreen (NVS) Nuclear Receptor Binding Assay for human Estrogen Receptor (ER) (AID 2283348)
Outline: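 Radiodetection of ligand displacement in a lysate-based, cell-free format using MCF7 extracts, read at 18 hours. Duplicate 25 uM primary testing, then concentration series for actives.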

[16] = target: mouse Estrogen Receptor alpha (Era), Esr1 (gene 13982) (UniProt P19785); test: NVS_NR_mERa: NovaScreen (NVS) Nuclear Receptor Binding Assay for mouse Estrogen Receptor alpha (Era) (AID 2283378);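 also: hit means loss of bound radioligand signal relative to DMSO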
Outline: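 Measurements come from scintillation counting after filtration, taken 18 hours after chemicals were added to a cell-free mouse Era preparation with radioligand. Screening was duplicate at 25 uM, with concurrent positive and negative controls and confirmatory concentration series for actives.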

[17] = target: chimpanzee Androgen Receptor (AR), AR (gene 747460) (UniProt O97775); test: NVS_NR_cAR: NovaScreen (NVS) Nuclear Receptor Binding Assay for chimpanzee Androgen Receptor (AR) (AID 2283346);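 also: radioligand displacement from AR measured by scintillation counting in a cell-free assay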
Outline: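 Cell-free radioligand displacement using receptor protein extracted from Sf9/Sf21 cells; bound radioligand measured by scintillation counting 72 hours after chemical dosing. Loss of signal versus DMSO baseline indicates binding; primary screen single-concentration in duplicate at 25 uM, actives followed in concentration series.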

[18] = system: zebrafish Androgen Receptor (AR), gene 100005148; test: ATG_zfAR_XSP1: Attagene TRANS-FACTORIAL Multi-Species (XSP1) HepG2 Assay for zebrafish Androgen Receptor (AR) (AID 2283771)
Outline: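 Gain-of-signal versus DMSO was measured as reporter transcripts quantified by RT-PCR, fluorescent labelling and capillary electrophoresis after 24 h chemical exposure. The cells were HepG2 expressing a chimeric zebrafish AR-GAL4, co-stimulated with 3 nM 6-alpha-fluorotestosterone.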

[19] = ATG_M_06_XSP1: Attagene TRANS-FACTORIAL Multi-Species (XSP1) HepG2 Assay for M06 Transcription Factor (Internal Marker) (AID 2283790)
Outline: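 This background-control readout tracks M06 reporter mRNA, measured by RT-PCR and capillary electrophoresis. HepG2 cells transiently carrying the GAL4-UAS reporter panel were dosed for 24 h with 3 nM 6-alpha-fluorotestosterone added for partial AR stimulation; increases were scored relative to DMSO.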

[20] = ATG_M_61_XSP1: Attagene TRANS-FACTORIAL Multi-Species (XSP1) HepG2 Assay for M61 Transcription Factor (Internal Marker) (AID 2283797)
Outline: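 Background-control readout: reporter transcripts measured by RT-PCR and capillary electrophoresis 24 h after dosing transiently transfected HepG2 multi-reporter cells, with 3 nM 6-alpha-fluorotestosterone present. Fitted in the positive direction relative to DMSO.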

Measured: AC50

human CYP1A2, CYP1A2 (gene 1544), sequence (P05177 whole entry, looked up): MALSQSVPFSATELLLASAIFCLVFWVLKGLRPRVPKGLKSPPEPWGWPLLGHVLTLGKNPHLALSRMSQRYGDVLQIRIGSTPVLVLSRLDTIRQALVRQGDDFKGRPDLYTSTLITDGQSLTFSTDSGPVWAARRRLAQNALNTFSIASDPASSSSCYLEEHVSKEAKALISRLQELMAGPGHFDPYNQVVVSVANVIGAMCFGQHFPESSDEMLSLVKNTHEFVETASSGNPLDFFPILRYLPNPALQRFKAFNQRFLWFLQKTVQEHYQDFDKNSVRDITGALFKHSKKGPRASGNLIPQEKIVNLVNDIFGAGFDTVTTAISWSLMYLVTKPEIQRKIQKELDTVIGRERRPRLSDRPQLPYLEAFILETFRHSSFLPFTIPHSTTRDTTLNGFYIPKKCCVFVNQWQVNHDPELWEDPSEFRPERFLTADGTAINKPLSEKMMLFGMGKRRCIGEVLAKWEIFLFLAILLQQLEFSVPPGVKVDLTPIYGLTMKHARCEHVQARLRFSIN
human Beta-secretase (BACE), BACE1 (gene 23621), sequence (P56817 whole entry, looked up): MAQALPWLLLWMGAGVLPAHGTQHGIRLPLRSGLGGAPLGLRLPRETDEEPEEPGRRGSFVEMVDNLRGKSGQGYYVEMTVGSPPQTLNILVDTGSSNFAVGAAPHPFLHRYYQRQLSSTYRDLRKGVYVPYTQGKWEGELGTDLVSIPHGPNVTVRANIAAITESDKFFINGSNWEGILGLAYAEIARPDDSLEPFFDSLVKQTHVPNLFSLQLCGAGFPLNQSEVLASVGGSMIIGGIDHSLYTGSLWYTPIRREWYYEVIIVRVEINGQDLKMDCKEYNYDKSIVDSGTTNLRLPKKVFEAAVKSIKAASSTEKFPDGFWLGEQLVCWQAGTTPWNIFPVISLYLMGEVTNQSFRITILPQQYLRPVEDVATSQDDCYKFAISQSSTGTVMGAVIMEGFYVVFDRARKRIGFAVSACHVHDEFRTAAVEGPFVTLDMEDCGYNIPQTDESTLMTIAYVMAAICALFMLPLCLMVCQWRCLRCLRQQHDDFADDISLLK
human c-Jun N-terminal Kinases (JNK2), MAPK9 (gene 5601), sequence (P45984 whole entry, looked up): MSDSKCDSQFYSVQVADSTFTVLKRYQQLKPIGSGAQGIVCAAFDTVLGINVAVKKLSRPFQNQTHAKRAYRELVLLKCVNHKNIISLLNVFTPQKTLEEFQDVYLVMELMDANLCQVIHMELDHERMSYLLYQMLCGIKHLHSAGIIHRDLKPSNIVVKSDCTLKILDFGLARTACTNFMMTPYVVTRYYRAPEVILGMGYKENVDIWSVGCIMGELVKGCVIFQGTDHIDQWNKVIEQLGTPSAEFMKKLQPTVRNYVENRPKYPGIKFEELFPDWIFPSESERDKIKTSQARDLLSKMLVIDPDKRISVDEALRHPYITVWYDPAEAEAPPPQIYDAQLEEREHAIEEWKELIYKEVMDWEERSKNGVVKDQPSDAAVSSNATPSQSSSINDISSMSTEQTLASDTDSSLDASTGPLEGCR
Estrogen receptor (Homo sapiens), sequence (P03372 whole entry, looked up): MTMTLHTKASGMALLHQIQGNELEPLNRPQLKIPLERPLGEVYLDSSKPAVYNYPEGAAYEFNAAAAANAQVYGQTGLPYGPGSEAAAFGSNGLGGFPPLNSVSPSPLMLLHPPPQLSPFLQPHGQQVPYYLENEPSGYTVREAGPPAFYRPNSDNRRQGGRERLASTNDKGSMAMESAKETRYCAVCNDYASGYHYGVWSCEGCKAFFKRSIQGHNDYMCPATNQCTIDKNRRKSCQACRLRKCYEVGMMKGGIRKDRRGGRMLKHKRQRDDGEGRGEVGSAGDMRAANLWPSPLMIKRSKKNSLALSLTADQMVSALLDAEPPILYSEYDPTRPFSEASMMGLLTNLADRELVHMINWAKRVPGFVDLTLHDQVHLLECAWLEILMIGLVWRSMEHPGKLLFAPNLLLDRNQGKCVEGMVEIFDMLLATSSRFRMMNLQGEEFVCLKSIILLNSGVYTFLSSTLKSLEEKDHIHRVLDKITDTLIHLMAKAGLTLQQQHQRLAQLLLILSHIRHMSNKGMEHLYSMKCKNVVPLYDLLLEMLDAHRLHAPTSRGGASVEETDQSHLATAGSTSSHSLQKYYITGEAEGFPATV
Tyrosine-protein phosphatase non-receptor type 14 (Homo sapiens), sequence (Q15678 whole entry, looked up): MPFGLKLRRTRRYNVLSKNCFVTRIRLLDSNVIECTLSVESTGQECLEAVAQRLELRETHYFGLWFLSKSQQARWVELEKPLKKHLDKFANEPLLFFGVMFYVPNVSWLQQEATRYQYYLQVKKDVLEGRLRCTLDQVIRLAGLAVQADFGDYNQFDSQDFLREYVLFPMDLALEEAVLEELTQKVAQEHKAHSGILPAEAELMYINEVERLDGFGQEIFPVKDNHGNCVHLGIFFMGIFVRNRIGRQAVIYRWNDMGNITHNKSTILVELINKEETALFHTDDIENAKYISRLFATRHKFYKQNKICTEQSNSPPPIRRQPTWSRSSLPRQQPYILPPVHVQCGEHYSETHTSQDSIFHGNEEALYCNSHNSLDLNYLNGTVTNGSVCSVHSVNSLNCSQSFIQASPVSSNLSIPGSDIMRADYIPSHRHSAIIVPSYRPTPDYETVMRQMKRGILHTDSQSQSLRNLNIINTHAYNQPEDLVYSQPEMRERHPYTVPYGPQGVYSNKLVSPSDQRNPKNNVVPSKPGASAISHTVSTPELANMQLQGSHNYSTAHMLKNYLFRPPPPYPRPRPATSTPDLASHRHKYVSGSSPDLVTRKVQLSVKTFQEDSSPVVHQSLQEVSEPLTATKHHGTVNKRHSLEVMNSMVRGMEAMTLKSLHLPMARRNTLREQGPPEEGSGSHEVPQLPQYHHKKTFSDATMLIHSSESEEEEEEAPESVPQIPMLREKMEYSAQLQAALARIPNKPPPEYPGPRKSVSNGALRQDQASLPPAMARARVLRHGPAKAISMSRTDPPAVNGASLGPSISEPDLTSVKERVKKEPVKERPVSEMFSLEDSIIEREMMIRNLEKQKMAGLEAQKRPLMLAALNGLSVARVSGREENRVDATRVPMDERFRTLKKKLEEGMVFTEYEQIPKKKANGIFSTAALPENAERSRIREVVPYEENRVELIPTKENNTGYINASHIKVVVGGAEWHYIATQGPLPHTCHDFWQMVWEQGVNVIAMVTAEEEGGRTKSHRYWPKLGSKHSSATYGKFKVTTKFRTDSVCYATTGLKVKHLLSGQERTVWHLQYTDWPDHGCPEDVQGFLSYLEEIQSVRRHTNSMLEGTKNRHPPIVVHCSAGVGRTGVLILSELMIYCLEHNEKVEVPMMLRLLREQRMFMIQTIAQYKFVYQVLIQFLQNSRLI
human Phosphodiesterase 4A1 (PDE4A1), PDE4A (gene 5141), sequence (P27815 whole entry, looked up): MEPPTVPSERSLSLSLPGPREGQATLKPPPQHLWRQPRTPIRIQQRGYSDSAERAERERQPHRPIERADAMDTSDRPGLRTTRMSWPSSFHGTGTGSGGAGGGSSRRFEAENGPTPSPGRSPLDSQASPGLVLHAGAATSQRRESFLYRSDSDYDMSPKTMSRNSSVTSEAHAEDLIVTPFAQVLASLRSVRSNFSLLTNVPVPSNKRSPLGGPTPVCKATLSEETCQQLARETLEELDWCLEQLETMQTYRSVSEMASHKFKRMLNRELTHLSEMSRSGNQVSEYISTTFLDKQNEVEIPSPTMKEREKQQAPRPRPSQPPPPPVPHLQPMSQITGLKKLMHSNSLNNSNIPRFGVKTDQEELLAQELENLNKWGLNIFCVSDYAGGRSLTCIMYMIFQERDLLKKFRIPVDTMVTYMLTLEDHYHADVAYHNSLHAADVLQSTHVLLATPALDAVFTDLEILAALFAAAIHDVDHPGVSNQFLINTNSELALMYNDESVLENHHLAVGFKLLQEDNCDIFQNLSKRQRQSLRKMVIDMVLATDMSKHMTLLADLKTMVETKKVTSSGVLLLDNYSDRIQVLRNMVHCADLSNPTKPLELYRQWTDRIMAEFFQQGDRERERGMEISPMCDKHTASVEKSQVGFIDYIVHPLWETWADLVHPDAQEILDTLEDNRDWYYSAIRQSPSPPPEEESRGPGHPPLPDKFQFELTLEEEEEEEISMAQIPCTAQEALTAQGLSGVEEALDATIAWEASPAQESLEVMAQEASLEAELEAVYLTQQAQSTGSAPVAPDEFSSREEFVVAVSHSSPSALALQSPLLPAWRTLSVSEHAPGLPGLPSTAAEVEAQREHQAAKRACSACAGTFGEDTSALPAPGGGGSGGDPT
Mitogen-activated protein kinase 3 (Homo sapiens), sequence (P27361 whole entry, looked up): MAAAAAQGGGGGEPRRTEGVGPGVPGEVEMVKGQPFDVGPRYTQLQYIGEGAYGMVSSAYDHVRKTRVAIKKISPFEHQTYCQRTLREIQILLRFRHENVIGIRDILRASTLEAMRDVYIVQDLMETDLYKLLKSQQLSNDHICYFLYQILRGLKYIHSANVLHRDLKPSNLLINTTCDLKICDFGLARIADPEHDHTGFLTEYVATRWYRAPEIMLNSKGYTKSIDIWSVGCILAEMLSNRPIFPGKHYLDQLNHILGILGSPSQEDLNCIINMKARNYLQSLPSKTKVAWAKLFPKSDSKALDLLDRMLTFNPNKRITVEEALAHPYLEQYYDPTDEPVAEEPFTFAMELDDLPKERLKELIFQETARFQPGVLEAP
human SRC Proto-Oncogene, Non-receptor Tyrosine Kinase (SRC), SRC (gene 6714), sequence (P12931 whole entry, looked up): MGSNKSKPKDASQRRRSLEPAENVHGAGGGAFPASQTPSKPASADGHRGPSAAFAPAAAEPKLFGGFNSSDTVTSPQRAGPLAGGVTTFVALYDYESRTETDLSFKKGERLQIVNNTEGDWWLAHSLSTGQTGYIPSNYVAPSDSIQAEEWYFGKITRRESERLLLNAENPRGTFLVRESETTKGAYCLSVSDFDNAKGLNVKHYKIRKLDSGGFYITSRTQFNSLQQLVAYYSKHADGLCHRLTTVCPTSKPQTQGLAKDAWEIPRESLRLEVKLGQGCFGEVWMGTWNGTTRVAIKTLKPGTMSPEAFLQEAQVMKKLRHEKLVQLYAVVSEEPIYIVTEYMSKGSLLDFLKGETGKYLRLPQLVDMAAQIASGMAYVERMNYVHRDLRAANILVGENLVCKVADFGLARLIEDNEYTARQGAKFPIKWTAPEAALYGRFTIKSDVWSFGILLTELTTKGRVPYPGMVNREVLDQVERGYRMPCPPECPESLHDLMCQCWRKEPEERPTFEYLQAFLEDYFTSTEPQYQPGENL

N#CCCCCC#N
not listed: [13] | [14] | [15] | [16] | [17] | [18] | [19] | [20]
inactive: all other assays above

CC(C)COP(=O)(OCC(C)C)OCC(C)C
inactive: [13]

CCOP(=O)(OCC)OCC
active: [14] 5.9 µM

Oc1ccc(C2(c3ccc(O)cc3)c3ccccc3-c3ccccc32)cc1
active: [15] 0.644 µM | [16] 0.432 µM

CC(=O)c1cc2c(cc1C)C(C)(C)C(C)CC2(C)C (stereo not given)
inactive: [17] | [19] | [20]
active: [18] 64.4 µM
